# The list is not random: actives were taken first. Their share in the collection is about 3%.
# Calpain2 inh = calpain II (pig) inhibition | purified calpain II, fluorogenic peptide substrate, 30 min | inhibition, % at 16 µM | actives 0.37% (n = 220,000) | AID 1236;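 active = inhibition above about 50%, limit read from the data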
# ROMK mod = modulates human ROMK potassium channel activity; P48048; Tet-inducible ROMK, thallium flux fluorescence; actives lie on both sides; B-score at 10 µM; actives 2% (n = 130,000); AID 1918;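 active = signal ratio slope over the read window, or its plate-corrected B-score, at least 3 SD from the plate mean, either direction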;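 also: B-score of the F/F0 ratio slope over 7 to 12 s after thallium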
# TNF death inh = blocks TNF-alpha induced death of Jurkat FADD-/- cells; Jurkat FADD-/- TNF necroptosis rescue, ATP luminescence, 24 h; 0 = TNF only, 100 = no-TNF cells; activation (protection from cell death), % at 10 µM; actives 0.068% (n = 220,000);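 active = activation, meaning protection from cell death, of at least 50% relative to plate controls; inactive = activation below 50%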;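 also: necroptosis triggered by 40 ng/mL TNF-alpha added together with compound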
# L929 necroptosis = blocks zVAD induced death of L929 cells; L929 zVAD necroptosis rescue, ATP luminescence, 24 h; with zVAD 60 µM; viability rescue, % at 10 µM; actives 0.38% (n = 220,000); AID 1377;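 active = activation, scaled between plate controls, above about 75%, limit read from the data; inactive = activation under that limit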
# 14-3-3 Bad PPI = disrupts binding of bovine 14-3-3 zeta to phospho-Bad peptide; P63103; TR-FRET 14-3-3zeta/Dy647-pBad peptide displacement, 1 h; inhibition, % at 21.7 µM; actives 0.71% (n = 220,000);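 active = inhibition above about 70%, limit read from the data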
# Target sequence (P63103 whole entry, looked up): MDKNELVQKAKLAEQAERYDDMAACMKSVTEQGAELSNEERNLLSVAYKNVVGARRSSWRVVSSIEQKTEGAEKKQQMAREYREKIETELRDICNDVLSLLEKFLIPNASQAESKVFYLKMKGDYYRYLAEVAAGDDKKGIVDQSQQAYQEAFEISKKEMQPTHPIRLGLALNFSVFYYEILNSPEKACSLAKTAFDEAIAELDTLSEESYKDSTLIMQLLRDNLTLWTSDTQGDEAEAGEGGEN
# HMGR II inh = blocks class II HMG-CoA reductase of Enterococcus faecalis. inhibition, % at 10 µM. actives 0.41% (n = 190,000). AID 1066. purified E. faecalis HMGR, NADPH absorbance 340 nm kinetic;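 active = inhibition above a set limit, the median over all tested compounds plus 3 SD, cut at about 9.5% in these data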;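 also: enzyme runs in reverse so mevalonate oxidation gives rising NADPH absorbance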
# Hits are given with their value; 0 = inactive; - = no result shown.
SMILES,Calpain2 inh,ROMK mod,TNF death inh,L929 necroptosis,14-3-3 Bad PPI,HMGR II inh
O=c1c2ccccc2sn1-c1cc(S(=O)(=O)N2CCOCC2)ccc1N1CCOCC1,0,0,0,0,73.9,0
O=C(CCCN1C(=O)/C(=C/c2ccccc2)SC1=S)Nc1cccc(O)c1,0,0,0,0,0,0
COc1ccc(N2CCN(C(CNC(=O)c3ccc4c(c3)OCO4)c3ccco3)CC2)cc1 (centres undefined),0,0,0,0,0,0
COc1ccc(NC(=O)C(=O)NNC(=O)C(C)Oc2ccc(Cl)cc2Cl)cc1 (centres undefined),0,4.8,0,0,0,0
CC(C)CNC(=O)CN(C)S(=O)(=O)c1ccc(F)cc1,0,0,0,0,0,0
COc1ccc(CNC(=S)NC(C)CCc2ccccc2)cc1 (centres undefined),0,0,0,0,0,0
CCOC(=O)C1=C(c2ccccc2)N(C)C(=O)NC1c1ccc(OC(F)F)c(OC)c1 (centres undefined),0,-4.56,0,0,0,0
CCc1ccccc1NC(=O)CN(C)C(=O)CSc1nn(-c2ccc(F)cc2)c(=S)s1,0,-,0,0,0,0
Cc1cc(C)c2c(N)c(C(=O)c3ccc(Cl)c(Cl)c3)sc2n1,0,0,0,0,82.5,0
Cc1ccc(NC(=O)c2cc3c(=O)oc4ccc(C)cc4c3s2)nc1,0,-,0,0,78,-
O=C(CSc1nc2ccccc2c(=O)n1-c1ccccc1)N1CCCc2ccccc21,0,0,0,0,0,0
O=C(COC(=O)C12CC3CC(CC(C3)C1)C2)Nc1nc2c(F)c(F)c(F)cc2s1,0,0,0,0,0,0
N#CCCN/N=C(/Cc1nc2ccccc2[nH]1)c1ccc(Cl)cc1,0,0,0,0,0,9.9
CCOC(=O)c1ccc(N2C(=O)c3n[nH]c(C)c3C2c2ccc(OC)cc2)cc1 (centres undefined),0,-,0,0,0,0
C=CCOc1ccccc1CN1CCSCC1,0,0,0,0,80,0
CN1CCN(CCCNC(=O)c2ccc(/C=C3\Sc4ccccc4N(Cc4ccccc4F)C3=O)cc2)CC1,0,0,0,0,85.7,0
O=c1c(C=Nc2ccc(Cl)cc2)c[nH]n1-c1cccc(Cl)n1,0,-,0,0,0,0
O=C(NCc1cccnc1)Nc1ccc(F)cc1F,0,0,0,0,87,0
CCCN1C(=O)c2cc(C(=O)O)ccc2C1O (centres undefined),0,-,0,0,83,0
CN(CCc1ccccn1)C(=S)NC(=O)c1ccco1,52,0,0,0,0,0
Cc1ccc(OCC(=O)Nc2ccccc2N2CCOCC2)c(C)c1,0,-,0,0,0,0
O=C(CCNS(=O)(=O)c1cccs1)NC1CCN(Cc2ccccc2)CC1,0,0,0,0,0,0
CCc1ccc(C2C(C#N)=C(N)SC(N)=C2C#N)cc1,0,-4.2,0,0,0,0
COc1cc(Br)cc(CN2CCN(C/C=C/c3ccccc3)CC2)c1O,0,-,0,0,0,0
Cc1ccc(N=c2c([N+](=O)[O-])nn(-c3ccc4c(c3)OCCO4)n2O)c(Cl)c1,53.4,0,0,0,0,0
SMILES,Calpain2 inh,ROMK mod,TNF death inh,L929 necroptosis,14-3-3 Bad PPI,HMGR II inh
COc1ccc(S(=O)(=O)N2CCN(Cc3ccccc3)CC2)cc1,0,0,0,0,0,0
Cc1ccc(-c2nc(N/N=C/c3cccnc3)c3ccccc3n2)cc1,0,0,0,0,0,0
Cc1cccc(N2C(=O)C(Oc3ccc(Cl)cc3Cl)C2C=O)c1C (centres undefined),0,-4.89,0,0,0,0
O=C(Nc1nccs1)c1ccc(Cl)s1,0,-,0,96.1,0,0
O=C(C/C=N/OCc1ccccc1F)c1cnc(-c2ccc(Cl)cc2)s1,0,-,0,0,0,0
CC(C)(C)c1ccc(/C=N/NC(=S)NCc2ccccc2)cc1,0,0,0,0,0,0
O=c1c2cc(NC(=S)NCCN3CCCCCC3)ccc2nc2n1CCCCC2,0,0,0,0,0,0
O=S(=O)(Nc1ccc(-n2cccc2)cc1)c1ccc(Cl)c(Cl)c1,0,-,0,0,0,-
COc1cc(N2C(=O)C=CC2=O)c(OC)cc1Cl,0,-,0,0,0,-
O=c1[nH][nH]c2c(N=Cc3ccccc3O)ccc(F)c12,0,-,0,0,70,-
O=C(C1CCN(S(=O)(=O)c2cccc3nsnc23)CC1)N1CC=C(c2ccccc2)CC1,0,-,0,0,0,0
CN(C)c1ccc(N=Cc2nc(-c3ccccc3)oc2OC(=O)c2ccccc2)cc1,0,-,0,0,0,0
NC(=O)Nc1ccc(F)cc1,0,0,0,0,0,0
CCN1CCN(Cc2ccc(NC(=O)Nc3ccc(OC)cc3)cc2)CC1,0,-,0,77,0,0
Cc1cccc(NC(=O)CN2C(=O)S/C(=C\c3ccc(O)c([N+](=O)[O-])c3)C2=O)c1,0,0,0,0,0,0
Cc1c(NS(=O)(=O)c2ccc(Br)s2)c(=O)n(-c2ccccc2)n1C,0,-,0,0,0,10
COc1ccc(/C=c2\s/c(=C(/C#N)C(=O)NCc3ccco3)n(-c3ccccc3)c2=O)cc1,0,-,0,0,0,0
O=C(c1ccccc1)N(Cc1ccc2c(c1)OCO2)Cc1nc2ccccc2c(=O)[nH]1,0,3.2,0,0,0,0
O=C(Cc1ccccc1)NC1(Cc2ccc(O)cc2)CCCCC1,0,0,0,0,0,0
O=C(NCCN1CCOCC1)c1ccc2c(c1)ncn2C1CCCCC1,0,0,0,88.4,0,0
O=C(Nc1ccc(C(=O)NC2CCCCC2)cc1)c1cncc(Br)c1,0,-,0,0,0,0
Cc1ccc(SCCNC(=S)Nc2ccc(C)c(C)c2)cc1,0,-,0,0,0,0
COc1ccc(/C=C/C(=O)NC(=S)NNC(=O)c2ccco2)cc1,0,0,0,0,0,9.8
CC(=O)c1ccc(NC(=O)CN(C)CC(=O)Nc2cccc(F)c2)cc1,0,0,0,0,90,0
Cc1cccc(CN2CCN(C(=O)c3ccccc3F)CC2)c1,0,6.2,0,0,0,0
SMILES,Calpain2 inh,ROMK mod,TNF death inh,L929 necroptosis,14-3-3 Bad PPI,HMGR II inh
CCN(CC)C(=O)CSc1nnc(-c2ccccn2)n1Cc1ccccc1,0,-,0,0,0,-
CCOC(=O)/C=C/C(=O)Nc1nccs1,0,-,0,0,0,0
COc1cc(CNc2ccccc2SC)ccc1O,0,0,0,0,76.9,0
COc1ccc(N/C(C)=C/C(=S)Nc2ccccc2)cc1,0,-,0,0,0,0
COc1ccc(CN2CCN(S(=O)(=O)c3ccc(F)cc3)CC2)c(OC)c1OC,0,0,0,0,76.6,0
COc1cccc(CN2CCN(C3CCN(c4ccccc4C)CC3)CC2CCO)c1 (centres undefined),0,0,0,0,0,11
